Data taken from PubChem BioAssay (NCI).
This is part of a sample that, as a whole, favours compounds with a hit. Of some 83,000 tested, about 20% had one in any assay.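 Method: cells in 96-well plates; compound added at one concentration; 48 h incubation; percent growth measured; values under 10 scored active.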 A number with no mark means an inactive call. Calls of active or inactive are those of the source.

Experiments:
Experiment in all cases: NCI-60 one-dose screen, 48 h (100 = growth as untreated, 0 = no growth, -100 = all killed)
Conditions in all cases: 10 µM unless noted
NCI-H23 lung = system: NCI-H23 lung
NCI-H226 lung = system: NCI-H226 lung
NCI-H322M lung = system: NCI-H322M lung
HOP-62 NSCLC = system: HOP-62 NSCLC
NCI-H460 lung = system: NCI-H460 lung
HOP-92 NSCLC = system: HOP-92 NSCLC
NCI-H522 lung = system: NCI-H522 lung
A549/ATCC NSCLC = system: A549/ATCC NSCLC
786-0 renal = system: 786-0 renal
COLO 205 colon = system: COLO 205 colon
DU-145 prostate = system: DU-145 prostate
K-562 leukemia = system: K-562 leukemia
MALME-3M melanoma = system: MALME-3M melanoma
MDA-MB-231 breast = system: MDA-MB-231 breast
RXF 393 renal = system: RXF 393 renal
SF-268 CNS = system: SF-268 CNS
SF-295 CNS = system: SF-295 CNS
SF-539 CNS = system: SF-539 CNS
UACC-257 melanoma = system: UACC-257 melanoma
M14 melanoma = system: M14 melanoma

Structure (SMILES) | growth (NCI-H23 lung) [%] | growth (NCI-H226 lung) | growth (NCI-H322M lung) | growth (HOP-62 NSCLC) | growth (NCI-H460 lung) | growth (HOP-92 NSCLC) | growth (NCI-H522 lung) | growth (A549/ATCC NSCLC) [%] | growth (786-0 renal) | growth (COLO 205 colon) | growth (DU-145 prostate) | growth (K-562 leukemia) | growth (MALME-3M melanoma) | growth (MDA-MB-231 breast) | growth (RXF 393 renal) | growth (SF-268 CNS) [%] | growth (SF-295 CNS) [%] | growth (SF-539 CNS) | growth (UACC-257 melanoma) [%] | growth (M14 melanoma)
Nc1ncnc2c1N=C(c1ccc3c(c1)OCO3)CC(c1cccc(Nc3ccnc4cc(Cl)ccc34)c1)N2 (stereo not given) | 49.8 | 69.8% | 76.2% | 64% | 59.8% | 26.6% | 58% | 67.2 | 55.1% | 82.7% | 63.1% | 2.1% (active) | 97.3% | 70.1% | 72.2% | 69.3 | 46.6 | 86.3% | 59.3 | 57.3%
N#Cc1c(-c2ccc(Cl)cc2)nc(SCC(=O)NC2=NN=C(c3ccccc3)CS2)[nH]c1=O | 76.3 | 106% | 89.7% | 68.9% | 110% | 58.2% | 66.4% | 90.6 | 93% | 80.7% | 105% | 42.4% | 75% | 78.1% | 84.5% | 91.4 | 107 | 91.4% | 84 | 72.3%
O=C1Nc2ccccc2[C@]12CC(c1ccccc1)=NN2 | 64.3 | 77.7% | 59.6% | 59.6% | 21.5% | 30.8% | 39.4% | 44.3 | 50.7% | 3.6% (active) | 74.5% | 21.8% | 37.2% | 53.4% | 73.3% | 47.5 | 45.6 | 28.4% | 67.8 | 25.8%
CN(C)Cc1ccc(NC(=O)c2cncc(C#Cc3cnc(N)c4ncccc34)c2)cc1F | 78.1 | 130% | 109% | 96.5% | 67.4% | 80.7% | 100% | 65.7 | -71.8% (active) | 49.5% | 86.8% | -4.46% (active) | 65.6% | -73.1% (active) | 40.1% | 94 | 95.9 | 95.4% | 88.7 | -84.5% (active)
N#CCSc1nnc2n(Cc3ccccc3)c(=O)c3c4c(sc3n12)CCCC4 | 105 | 102% | 102% | 91.9% | 108% | 71.3% | 104% | 80.4 | 76.3% | 106% | 107% | 70.5% | 99.5% | 98.8% | 83% | 98 | 102 | 104% | 98.9 | 109%
COc1ccc2cc(-c3ccc(NC(C)=O)c(=O)o3)ccc2c1 | 94.4 | 94.4% | 92.2% | 94.3% | 100% | 97.8% | 78.8% | 87.5 | 98.8% | 115% | 103% | 81.4% | 101% | 110% | 98.3% | 95.5 | 100 | 96.7% | 89.3 | 94.3%
CCc1ccc(C(=O)/C=C/C23c4ccccc4C(c4ccccc42)C2C(=O)NC(=O)C23)cc1 (stereo not given) | 15.9 | 42.3% | 15.8% | -3.98% (active) | 5.14% (active) | -17% (active) | -12.6% (active) | 21.5 | -12.8% (active) | -25.9% (active) | 12.6% | 8.82% (active) | -59.9% (active) | 9.93% (active) | -48.7% (active) | 26.5 | 12.9 | 11% | 27.8 | -8.91% (active)
C=CCc1c2c(c(OC)c3ccoc13)C(=O)/C(=C/c1ccccc1OC)O2 | 19.7 | 72.8% | 65.9% | 80% | 31.3% | 58.8% | 48.5% | 60.2 | 94.1% | 104% | 35% | 49.5% | 88.8% | 50.9% | 24.8% | 60.4 | 60.1 | 94.7% | 63.7 | 64.2%
O=C1/C(=C/c2ccc(F)cc2)COc2ccc(O)cc21 | 97 | 108% | 94.6% | 104% | 98.8% | 104% | 75.7% | 92.5 | 79.8% | 94.3% | 96.5% | 4.82% (active) | 85.6% | 97.2% | 104% | 90 | 104 | 87.2% | 107 | 88.1%
CCOC(=O)c1nc(Nc2ccc(NC(=O)Nc3ccc(F)cc3)cc2)c2ccccc2n1 | 92.3 | 90.4% | 97% | 97.6% | 99.1% | 106% | 98.5% | 102 | 106% | 108% | 108% | 102% | 92.6% | 95.9% | 93.2% | 98.3 | 99.8 | 99.9% | 103 | 97%
COc1ccc2[nH]cc(C(c3cc(F)cc(F)c3)c3c[nH]c4ccc(OC)cc34)c2c1 | 67.2 | 97.4% | 70.3% | 93.4% | 64.4% | 54.3% | 69.3% | 69.4 | 92.4% | 78.1% | 95.9% | 59% | 206% | 78.8% | 80.5% | 80 | 79.1 | 93.4% | 84.3 | 86.6%
C#Cc1cccc(Nc2ncnc3ccc(-c4cncc(NS(C)(=O)=O)c4)cc23)c1 | 26.5 | 45% | 1.41% (active) | 32% | 51.6% | -12.2% (active) | 3.44% (active) | 48.8 | 40.6% | 17.7% | 28.3% | 37.2% | 33.2% | 23.7% | 7.78% (active) | 24.1 | 37.6 | 17% | 37.4 | 47%
Cc1nc(-c2ccccc2)cc2c(O)c(C(=O)NN)[nH]c(=O)c12 | 103 | 104% | 92.7% | 107% | 106% | 85.6% | 94.3% | 102 | 108% | 117% | 115% | 104% | 229% | 102% | 101% | 96.2 | 111 | 100% | 118 | 101%
O=C(O)CCCN1C(=O)/C(=C/C(Cl)=C/c2ccccc2)SC1=S | 31.3 | 41.9% | 77.2% | 88% | 57.4% | 14.2% | 12.2% | 65 | -11.5% (active) | 11.6% | 18.9% | 14.7% | -2.99% (active) | 38.1% | -16.5% (active) | 56.1 | 49.5 | 10% | 40.8 | 9.62% (active)
O=C(NCCCCNC(=O)OCc1ccc2c(Cl)cc(Cl)c(O)c2n1)OCc1ccc2c(Cl)cc(Cl)c(O)c2n1 | 24.6 | 8.33% (active) | 34.3% | 9.48% (active) | 2.78% (active) | 48.5% | -2.86% (active) | 14.8 | 70.7% | 96.3% | 1.77% (active) | 11.6% | 43% | 25.1% | 27% | 31.3 | 22.8 | -13.7% (active) | 23.8 | 12.4%
N#C/C(=C\c1ccc2ccccc2c1)c1cc2ccccc2[nH]1 | 48.8 | 67.9% | 63.3% | 40.4% | 13.3% | 41.5% | 1.83% (active) | 51.1 | 41.1% | 24.9% | 59.5% | 19.4% | 45% | 41.5% | 29.3% | 54.2 | 33 | 32.9% | 63.2 | 18%
